Data: PubChem BioAssay AID743314 (Broad Institute, 2014)
Measured potencies and affinities stand elsewhere. Inconclusive results are not listed. The source made the active and inactive calls.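 The calls were made as follows: active = fitted half-maximal concentration no higher than twice the top tested dose, in every repeat run; inconclusive = repeat runs disagree, poor fit, or flat partial inhibition; inactive = the rest.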

target: Endoplasmic reticulum aminopeptidase 1 (Homo sapiens) (UniProt Q9NZ08); experiment: inhibition of human ERAP1 enzyme activity – biochemical, cherry-pick, set 2, plate reader, dose response (AID 743314); conditions: Recombinant ERAP1, Leu-AMC fluorescence, 60 min; series mostly up to 11 µM
Sequence (Q9NZ08 whole entry, looked up): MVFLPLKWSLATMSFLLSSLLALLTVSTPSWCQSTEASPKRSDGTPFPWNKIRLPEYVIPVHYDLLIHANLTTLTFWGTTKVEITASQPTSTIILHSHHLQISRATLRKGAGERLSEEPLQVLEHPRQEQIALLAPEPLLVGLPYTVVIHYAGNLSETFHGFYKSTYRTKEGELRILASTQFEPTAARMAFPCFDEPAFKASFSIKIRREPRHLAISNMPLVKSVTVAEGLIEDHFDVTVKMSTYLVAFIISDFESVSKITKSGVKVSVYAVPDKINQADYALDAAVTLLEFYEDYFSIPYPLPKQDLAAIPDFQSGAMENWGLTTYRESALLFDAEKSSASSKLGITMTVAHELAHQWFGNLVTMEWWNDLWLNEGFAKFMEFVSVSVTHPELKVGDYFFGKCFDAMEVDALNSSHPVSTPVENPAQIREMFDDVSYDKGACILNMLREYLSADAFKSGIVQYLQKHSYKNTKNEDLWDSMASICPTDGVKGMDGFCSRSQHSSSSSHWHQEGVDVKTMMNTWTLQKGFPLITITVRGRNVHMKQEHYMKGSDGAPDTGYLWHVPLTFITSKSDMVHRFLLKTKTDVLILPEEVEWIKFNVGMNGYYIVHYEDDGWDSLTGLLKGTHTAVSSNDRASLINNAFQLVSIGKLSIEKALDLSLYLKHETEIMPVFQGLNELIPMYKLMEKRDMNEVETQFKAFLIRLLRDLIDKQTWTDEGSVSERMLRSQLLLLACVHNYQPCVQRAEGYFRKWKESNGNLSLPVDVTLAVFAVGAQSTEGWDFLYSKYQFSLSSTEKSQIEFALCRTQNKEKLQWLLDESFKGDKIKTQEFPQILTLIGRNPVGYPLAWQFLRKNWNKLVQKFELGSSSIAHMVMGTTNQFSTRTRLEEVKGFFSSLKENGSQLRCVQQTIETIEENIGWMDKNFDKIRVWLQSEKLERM

outcome, inactive:
CCN1CCN(CCCNC(=O)c2cc3c(s2)-c2ccccc2OC3)CC1
N#Cc1ccccc1OCC(=O)OCC(=O)c1ccc2c(c1)NC(=O)CO2
COc1ccc2c3c(n(C)c2c1)[C@@H](CO)N(C)CC31CN(C(=O)c2cccnc2)C1
Cc1cc(C)n2nc(C(=O)N3CCN(c4ccc([N+](=O)[O-])cc4)CC3)nc2n1
Cc1ccc2nc3c(cc(C(=O)NCc4ccccc4)c(=N)n3CCCn3ccnc3)c(=O)n2c1
C[C@H]1CN([C@@H](C)CO)C(=O)c2cccc(NC(=O)Nc3ccc(C(F)(F)F)cc3)c2O[C@H]1CN(C)C
COc1ccc(CN(C)C[C@@H]2OCCCC[C@H](C)Oc3ccc(NS(=O)(=O)c4cccs4)cc3C(=O)N([C@H](C)CO)C[C@@H]2C)cc1
Cc1noc(C)c1NC(=O)N(C)C[C@H]1Oc2c(NC(=O)Nc3ccc(F)cc3)cccc2C(=O)N([C@@H](C)CO)C[C@@H]1C
CC(Sc1nnc(-c2cccnc2)n1C)C(=O)N1CCOCC1 (stereo not drawn)
C[C@@H]1CCCCO[C@@H](CN(C)Cc2ccc(C(=O)O)cc2)[C@H](C)CN([C@@H](C)CO)C(=O)c2cc(NS(=O)(=O)c3ccc(Cl)cc3)ccc2O1
C[C@@H]1CCCCO[C@H](CN(C)C)[C@@H](C)CN([C@@H](C)CO)C(=O)c2cc(NS(=O)(=O)c3ccc(Cl)cc3)ccc2O1
CCc1nnc(NC(=O)c2cc(S(=O)(=O)N3CCOCC3)ccc2N2CCCCC2)s1
N#Cc1ccc(-c2ccc([C@H]3[C@H](CO)N4C(=O)CN(C(=O)C5CC5)C[C@@H]34)cc2)cc1
